# Assay outcomes from PubChem BioAssay.
# PPC-1+TRAIL kill: compounds killing PPC-1 cancer cells with TRAIL present, primary screen, TRAIL potentiator project, ATPLite luminescence, uHTS | cell killing (% activity), % at 4 µM or 5 µM | hit rate 0.41% among 220,000 | PPC-1 cells + TRAIL, ATPLite viability luminescence;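 active means cell killing above 50% in the first pass at 4 µM, then a duplicate retest at 5 µM averaging 50% or more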;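 further: plate controls were cells with TRAIL plus DMSO for no effect and medium-only wells lacking cells for full effect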
# C8 TRAIL sens: viability loss with TRAIL in NB7+C8 cells, primary screen, TRAIL sensitizer project, cell-based, ATPlite luminescence | inhibition (viability loss, TRAIL sensitization), % at 10 µM | hit rate 1% among 360,000;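 active means compounds causing at least 50% loss of cell viability in the single-dose screen, relative to plate controls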
# SENP8 block-1: human SENP8 protease inhibitors, primary screen, biochemical, fluorescence, Nedd8 protein substrate, uHTS. Sentrin-specific protease 8 (Homo sapiens), Q96LD8. recombinant SENP8. inhibition, % at 20 µM. hit rate 0.64% among 360,000; in the data active means inhibition mostly above about 40%, no sharp cut-off; inactive means mostly below about 27%
# SENP8 block-2: SENP8 protease inhibitors, primary screen, biochemical, luminescence; hit rate 1.2% among 330,000; inhibition, % at 10 µM; AID 2540, 2010; Sentrin-specific protease 8 (Homo sapiens), Q96LD8; purified SENP8, Z-RLRGG-aminoluciferin cleavage; in the data active means inhibition above about 50%
# SENP7 block: SENP7 protease inhibitors, primary screen, biochemical, luminescence, uHTS | inhibition, % at 5 µM | recombinant SENP7, Z-RLRGG-aminoluciferin luminescence, 40 min | Sentrin-specific protease 7 (Homo sapiens), Q9BQF6 | hit rate 1.5% among 330,000;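 active means inhibition above about 50% at the single test dose, limit read from the data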;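 further: plate controls were DMSO with enzyme for no effect and no enzyme buffer wells for full effect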
# SENP6 inh: SENP6 protease inhibitors, primary screen, biochemical, luminescence, uHTS; Sentrin-specific protease 6 (Homo sapiens), Q9GZR1; Recombinant SENP6 catalytic domain, aminoluciferin luminescence; inhibition, % at 10 µM; hit rate 1.8% among 330,000; AID 2599, 2010;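 active means inhibition above about 50% at the single tested dose, limit read from the data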;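 further: plate controls were DMSO wells with enzyme for no effect and DMSO wells lacking enzyme for full effect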
# Target sequence (Q9GZR1 628-1112 limits assumed): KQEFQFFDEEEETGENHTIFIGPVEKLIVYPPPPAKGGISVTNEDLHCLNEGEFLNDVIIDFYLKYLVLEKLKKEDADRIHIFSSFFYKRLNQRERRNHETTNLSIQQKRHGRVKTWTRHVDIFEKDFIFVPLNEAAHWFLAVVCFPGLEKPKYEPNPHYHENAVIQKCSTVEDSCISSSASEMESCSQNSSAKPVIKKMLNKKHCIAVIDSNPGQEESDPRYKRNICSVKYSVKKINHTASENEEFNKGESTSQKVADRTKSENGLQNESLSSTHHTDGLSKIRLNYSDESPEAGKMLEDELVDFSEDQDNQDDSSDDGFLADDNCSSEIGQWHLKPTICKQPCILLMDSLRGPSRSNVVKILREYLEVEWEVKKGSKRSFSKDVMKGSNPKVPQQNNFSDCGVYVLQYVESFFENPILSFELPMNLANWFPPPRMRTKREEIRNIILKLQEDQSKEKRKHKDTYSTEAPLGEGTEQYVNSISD
# PPC1 cytotox: cytotoxicity in PPC-1 cells, confirmation, cytotoxicity control for TRAIL apoptosis potentiator project, cell-based, ATP content luminescence. AID 1447, 2008. cytotoxicity, % at 5 µM. hit rate 50% among 1,200. shares compounds with PPC-1+TRAIL kill. PPC-1 viability, ATPlite luminescence, overnight;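 active means reconfirmed compounds whose average cytotoxicity reaches 50% or more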;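 further: 0% = DMSO-treated cells and 100% = wells holding medium but no cells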
# * marks the source's active call; other numbers are inactive results; . = no result shown. The list is not random: actives were taken first. Their share in the collection is about 3%.
SMILES,PPC-1+TRAIL kill,C8 TRAIL sens,SENP8 block-1,SENP8 block-2,SENP7 block,SENP6 inh,PPC1 cytotox
Cc1ccc(CNC(=O)[C@H](Cc2ccccc2)NC(=O)C2CCNCC2)cc1,.,-16.1,13.2,-4.0,1.3,-5.7,.
Cc1ccc(/C=N\Nc2nc3ccc(Cl)cc3[nH]2)o1,6.5,9.1,-167.9,-5.7,13.3,30.4,9.5
Nc1c(OS(=O)(=O)c2ccccc2)cccc1OS(=O)(=O)c1ccccc1,.,7.0,2.0,.,.,.,.
Cc1cc(F)ccc1NC(=O)Nc1ccc2c(c1)OCO2,.,10.4,2.9,-21.8,17.8,-4.9,.
O=C(CCSc1ccc(Cl)cc1)N1CCOCC1,7.3,-6.0,25.5,-0.4,0.2,-0.9,.
CC(=O)Nc1ccc(S(=O)(=O)N2CCC(C(N)=O)(N3CCCCC3)CC2)cc1,.,5.8,7.6,-7.8,-8.6,-15.4,.
N=c1nc2n(cc1F)C1OC(CO)C(O)C1O2 (stereo unspecified),.,12.7,8.2,.,.,.,.
CN(Cc1ccccc1)C(=O)c1cccc(NC(=O)Cc2cccc([N+](=O)[O-])c2)c1,.,3.2,11.4,1.4,-9.7,-4.9,.
CCOc1ccc(NC(=O)[C@@H](NC(=O)OCc2ccccc2)[C@@H](C)CC)cc1,2.9,-0.3,6.6,4.9,4.5,4.5,.
CC(=O)N1CCN(S(=O)(=O)c2cccc(C(=O)N3CCN(S(=O)(=O)c4c(C)c(C)cc(C)c4C)CC3)c2)CC1,.,0.3,9.6,.,.,.,.
Cc1nc(NCCc2ccccc2)c2nnn(Cc3ccccc3)c2n1,.,-4.5,0.9,-18.9,6.5,-13.5,.
Cc1cc(NC(=O)c2ccc3c(c2)OCCO3)ccc1NC(=O)c1ccco1,51.4*,63.1*,4.9,2.3,14.5,24.3,49.8
Cc1ccc(CN2CCN(CC3CC4C=CC3C4)CC2)cc1 (stereo unspecified),0.1,-10.2,22.8,-11.6,-5.8,-12.0,7.4
CCOC(=O)c1cc(-c2ccccc2)nc2nc(N(CC)CC)sc12,.,-22.4,-304.5,3.3,1.4,-3.9,.
O=C(CN1CCC(NC(=O)Nc2ccc(F)cc2)CC1)Nc1ccccc1[N+](=O)[O-],.,-16.4,16.1,5.7,0.6,4.3,.
CC1(C(=O)NS(=O)(=O)c2ccccc2Cl)CCN1C(=O)C1CCCCC1 (stereo unspecified),.,-9.1,19.2,.,.,.,.
O=C(OCc1ccccc1)N1C=CCC[C@@H]1c1c(Cl)cccc1Br,.,10.5,19.6,.,.,.,.
Cc1nc(CN2CCN(C(=O)NC3(c4ccccc4)CC3)CC2)cs1,11.7,4.8,15.2,2.0,4.3,-10.7,-3.2
O=C(Nc1nccs1)c1cn2ccccc2n1,61.0*,39.9,2.4,30.7,46.2,21.0,59.1*
Cn1c(CNC(=O)Cc2ccc3c(c2)OCO3)nnc1SCc1ccccc1,-11.1,-0.9,7.8,3.5,3.1,-6.4,7.9
O=C(NCc1ccccn1)C(=O)N/N=C/c1ccc2c(c1)OCO2,3.6,1.3,-29.4,2.8,11.2,-18.1,9.2
Cc1ccc(CN(c2ccc(C(=O)Nc3ccc4c(c3)OCO4)cc2)S(C)(=O)=O)cc1,15.7,-11.9,6.0,-7.0,5.9,0.4,.
CC(NC(=O)c1ccccc1Cl)C1COc2ccccc2O1 (stereo unspecified),0.5,-7.0,7.5,-4.6,-1.0,-16.9,-0.1
CCCCCCCCCCCCCCCCn1cc[n+](CC(C)=O)c1,26.2,34.4,9.6,.,.,.,15.4
COc1cc(NC(=O)c2cc(OC)c(OC)c(OC)c2)ccc1NC(=O)c1cccs1,.,9.1,5.1,10.4,6.0,3.9,.
CCOc1ccc(S(=O)(=O)N2CCCCC2)cc1NC(=O)CCNC(=O)c1ccco1,.,-4.7,3.2,8.5,-4.2,1.2,.
COc1cc(N)ccc1NC(=O)c1cccs1,-1.2,1.2,10.6,-0.8,-3.4,4.3,4.1
CCOC(=O)c1cccc(C(=O)Nc2nc3ccc(OC)cc3s2)n1,68.3*,81.9*,-55.8,-18.0,-15.4,-28.1,67.3*
COc1ccc(OC(C)C(=O)N(C)Cc2nc(-c3ccc(OC)cc3)no2)cc1 (stereo unspecified),.,1.4,4.8,1.9,-2.2,1.2,.
COCCn1nnnc1C(c1cc2ccc(OC)cc2[nH]c1=O)N1CCN(C2CCCCC2)CC1 (stereo unspecified),-20.5,2.4,-115.3,1.5,1.3,8.6,-0.1
